This is an account of results in PubChem BioAssay (NCATS).

Several values for one entry are separate records, joined by “and”; a condition that tells them apart may be missing. Identical values can stand only once. Records with an inconclusive call do not appear. A number with no mark means an inactive call. Activity calls are given as the source filed them. Calls come from the whole dose curve; as a rule, active = well fitted curve in the direction sought with a large enough effect; inconclusive = small, poorly fitted or top-dose-only effect, or another doubt; inactive = no such curve, though single readings can be large or run the other way.
% is set by controls: 0 for no effect and ±100 for the full control effect; potency is the fitted concentration of half-maximal effect.

This assay is described as follows: qHTS Assay for Identifying Gametocytocidal Compounds (AID 743244).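 For max response: actives lower the fluorescent signal which means gametocytes are killed.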 The settings on record: P. falciparum 3D7 stage III-V gametocytes, alamarBlue, 72 h; max response: active compounds read low. The source says: Malaria cases and deaths have dropped 50% in 29 countries since 2000 due to the combined effects of long-lasting insecticidal bednets, indoor residual spraying, and artemisinin-based combination therapies (ACTs). This success has raised hopes for malaria eradication and consequently stimulated interest in developing new reagents that block gametocyte transmission such as novel and safe gametocytocidal drugs. However, previous drug development efforts have focused primarily on the asexual parasites that cause symptoms, but not malaria transmission. Consequently, patients can remain infectious for weeks after the clearance of asexual parasites and clinical symptoms. To be transmitted from person to person via a mosquito, the parasites must switch from asexual to sexual development and produce male and female gametocytes. Malaria gametocytes consist of five stages (I, II, III, IV and V). The late stage gametocytes (III, IV and V) are difficult to be cultured in vitro and the long lifespan of mature gametocytes allows them being transmitted from host to mosquitoes unless they are completely eliminated by gametocytocidal agents. To identify gametocytocidal compounds which are capable of killing late stage P. falciparum gametocytes, a high throughput gametocyte viability assay was employed. This assay uses oxidoreduction indicator, alamarBlue, as a general measure of metabolic activity of gametocytes. Within live cells, the nonfluorescent resazurin is reduced to resorufin, a bright red fluorescence dye. Fluorescence decreases upon treatment of gametocytocidal compounds. P. falciparum gametocyte (3D7 strain) was used in this study.
The 1536-well gametocycidal viability assay was based on the previous method of Tanaka et al. Stage III-V gametocytes were tested against three compound libraries, including 4265 compounds from NCGC pharmaceutical collection, 400 from Malaria Box library, and 550 from an internal collection of kinase inhibitors. Briefly, 2.5 ul/well incomplete medium was dispensed into each well of 1,536-well plates using the Multidrop Combi followed by 23 nl compound transferring using the NX-TR Pintool (WAKO Scientific Solutions, San Diego, CA). Then, 2.5 ul/well of gametocytes was dispensed with a seeding density of 20,000 cells/well using the Multidrop Combi. The assay plates were incubated for 72 h at 37C with 5% CO2. After addition of 5 ul/well of 2X AlamarBlue dye (Life Technologies, cat. no. DAL1100), the plates were incubated for 24 h at 37C with 5% CO2 and then were read in a fluorescence detection mode (Ex = 525 nm, Em = 598 nm) on a ViewLux plate reader (PerkinElmer).
(In general: qHTS replaces the single test concentration by a dilution series.)
As for `CC[C@@]1(O)C[C@H](O[C@H]2C[C@H](N(C)C)[C@H](O[C@H]3C[C@H](O)[C@H](O[C@H]4CCC(=O)[C@H](C)O4)[C@H](C)O3)[C@H](C)O2)c2c(cc3c(c2O)C(=O)c2c(O)cccc2C3=O)[C@H]1C(=O)OC`, the Potency is 0.112 µM (active).

In the case of `CCOC(=O)CCC(=O)O[C@H]1[C@H](O[C@@H]2[C@@H](C)[C@H](O[C@H]3C[C@@](C)(OC)[C@@H](O)[C@H](C)O3)[C@@H](C)C(=O)O[C@H](CC)[C@@](C)(O)[C@H](O)[C@@H](C)C(=O)[C@H](C)C[C@@]2(C)O)O[C@H](C)C[C@@H]1N(C)C`, the max response is -6.05%.

For the compound `N#C[C@@H]1C[C@@H]2C[C@@H]2N1C(=O)[C@@H](N)C12CC3CC(CC(O)(C3)C1)C2`, the max response was -8.8%.

Consider `C=C1/C(=C\C=C2/CCC[C@]3(C)[C@@H]([C@H](C)OCCC(C)(C)O)CC[C@@H]23)C[C@@H](O)C[C@@H]1O`, for which the max response is -1.53%.

For the compound `O=Nc1c(-c2c(O)[nH]c3ccccc23)[nH]c2ccccc12`, the max response was 1.55%.

`C/C1=C2N=C(/C=C3N=C(/C(C)=C4\[N-]C(C(CC(N)=O)C4(C)CCC(=O)NCC(C)OP(=O)([O-])OC4C(CO)OC(n5cnc6cc(C)c(C)cc65)C4O)C4(C)N=C1C(CCC(N)=O)C4(C)CC(N)=O)C(CCC(N)=O)C\3(C)C)C(CCC(N)=O)C/2(C)CC(N)=O.[CH3-].[Co+3]` (configuration not stated): the Potency is 22.4 µM (active).

As for `Nc1c(S(=O)(=O)O)cc(Nc2ccc(Nc3nc(Cl)nc(Nc4ccc(S(=O)(=O)O)cc4)n3)c(S(=O)(=O)O)c2)c2c1C(=O)c1ccccc1C2=O`, the max response is 27.3%.

With `CC1(C)N=C(N)N=C(N)N1c1ccc(Cl)cc1`, the max response was -2.29%.

Turning to `C[C@H](Cc1ccccc1)Nc1ncnc2c1ncn2[C@@H]1O[C@H](CO)[C@@H](O)[C@H]1O`, the max response is -7.31%.

Regarding `N[C@@H](C(=O)N[C@@H]1C(=O)N2C(C(=O)O)=C(CSc3cn[nH]n3)CS[C@H]12)c1ccc(O)cc1`, the max response is -0.063%.

`CCCCCCCCCCCCCCCCSCC(COC)COP(=O)([O-])OCC[N+](C)(C)C` (configuration not stated): the max response is -10.5%.

For the compound `C#C[C@]1(OC(C)=O)CC[C@H]2[C@@H]3CCC4=CC(=O)CC[C@@H]4[C@H]3CC[C@@]21C`, the max response was -3.45%.

For `CCCCCCC(=O)O[C@H]1CC[C@H]2[C@@H]3CCc4cc(O)ccc4[C@H]3CC[C@]12C`, the max response was -2.62%.

On to `CCOC(=O)CN[C@@H](C(=O)N1CC[C@H]1C(=O)NCc1ccc(/C(N)=N/O)cc1)C1CCCCC1`, for which the max response is 9.4%.

In the case of `Cc1cccc(/C=C/c2ccccc2)n1`, the max response was 6.48%.

Turning to `NCCNCCN`, the max response was 9.59%.

Regarding `C[N+]1(C)CCN(CC(O)(c2ccccc2)C2CCCCC2)CC1` (configuration not stated), the max response is -2.89%.

Consider `S=C(Nc1ccccc1)Nc1nccs1`, for which the Potency is 1.58 µM (active).

For the compound `CN(CC(=O)N1CCOCC1)Cc1c(Cl)cccc1NC(=O)c1ccccc1`, the max response was -0.892%.

Consider `C1CCC(N=C(NC23CC4CC(CC(C4)C2)C3)N2CCOCC2)CC1`, for which the max response was 10.5%.

Regarding `Nc1ccc(N)c([N+](=O)[O-])c1`, the Potency is 39.8 µM (active).

On to `CCCCCCCC[N+](C)(C)CCCCCCCC`, for which the Potency is 7.94 µM (active) and 8.91 µM (active).

In the case of `CCc1ccc(/C=C2/SC(=S)NC2=O)cc1`, the max response is 30.7%.

With `COc1cc([C@@H]2c3cc4c(cc3C(O[C@@H]3O[C@@H]5CO[C@@H](C)O[C@H]5[C@H](O)[C@H]3O)C3COC(=O)[C@@H]32)OCO4)cc(OC)c1OP(=O)(O)O` (some centres not stated), the max response is 4.76% and -12.7%.

`N#C/C(=C\c1ccc(O)c(O)c1)C(=O)Nc1ccccc1`: the max response is 12.5%.

Take `CCNC(=O)[C@@H]1CCCN1C(=O)[C@H](CCCN=C(N)N)NC(=O)[C@H](CC(C)C)NC(=O)[C@@H](CC(C)C)NC(=O)[C@H](Cc1ccc(O)cc1)NC(=O)[C@H](CO)NC(=O)[C@H](Cc1c[nH]c2ccccc12)NC(=O)[C@H](Cc1cnc[nH]1)NC(=O)[C@@H]1CCC(=O)N1`: the max response is 2.85%.

In the case of `CCC(=O)O[C@H]1CC[C@H]2[C@@H]3CCc4cc(O)ccc4[C@H]3CC[C@]12C`, the max response was 3.09%.
